# Only some compounds are listed: those with a hit (about 10% of all), similar ones and a draw of the others.
# G9a block: G9a (human) methyltransferase inhibition; Q96KQ7; G9a H3K9 monomethylation, AlphaScreen, 2 h; Potency, µM (doses to about 102 µM), inactives show at the top dose activity, negative = inhibition, usual class: inhibitors; 350,000 tested, 8.8% active; AID 504332; further: on the % scale 0 is the no-effect control and ±100 the full control effect; nearly all actives have a fitted effect of over 75% in size
#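 AlphaScreen read-out: biotin-H3K9 peptide (500 nM) methylation by 20 nM enzyme with 20 uM SAM, 2 h at room temperature after 15 min compound preincubation; anti-monomethyl H3K9 antibody plus donor/acceptor beads, 10 min dark.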
# BAZ2B inh: inhibitors of human BAZ2B bromodomain. Q9UIF8. AlphaScreen BAZ2B-H3K14Ac peptide displacement. Potency, µM (series often up to 114 µM), for inactives: at the highest dose activity change, negative = inhibition, actives largely listed as inhibitors. 360,000 tested, 4.4% active; further: on the % scale 0 is the no-effect control and ±100 the full control effect; nearly all actives have a fitted effect of over 60% in size
#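 Multi-concentration screen (max 110 uM) measuring displacement of acetylated histone H3 peptide from BAZ2B by AlphaScreen, using 50 nM protein, 50 nM peptide and 10 ug/mL streptavidin donor plus Ni-chelate acceptor beads.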
# HP1b chromo inh: blocks HP1-beta chromodomain binding to methylated histone tails; P83916; AlphaScreen HP1-beta / biotin-H3K9me3 peptide binding; Potency, µM (doses to about 114 µM), for the others: at the highest dose activity change, negative = inhibition, hits mostly inhibitors; 390,000 tested, 0.56% active; further: nearly all actives have a fitted effect of over 70% in size
#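 HP1-beta protein (50 nM final) preincubated 30 min at room temperature with biotinylated H3(1-18)K9me3 peptide (50 nM) in PBS pH 7.4, 0.01% Tween-20, then compound added for 30 min. AlphaScreen streptavidin donor/nickel chelate acceptor beads (10 ug/mL final), 30 min dark, luminescence read.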
# GLS inhibitor: inhibitors of human glutaminase (GLS); GLS enzymatic activity, qHTS titration; Potency, µM (highest dose often 45.5 µM), for the others: top-dose activity change, negative = inhibition, hits mostly inhibitors; AID 624170; O94925; 410,000 tested, 0.21% active; further: on the % scale 0 is the no-effect control and ±100 the full control effect
#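 hKGA in 45 mM KH2PO4 pH 8.2, 0.02% Tween-20 with pin-transferred compounds; 1 mM L-glutamine (stock) plus glutamate oxidase/HRP/Amplex Red coupling added. Fluorescence read initially and after 30 min at RT.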
# JMJD2A Tudor: blocks the human JMJD2A Tudor domain | Potency, µM (doses to about 114 µM), inactives show at the top dose activity change, negative = inhibition, usual class: inhibitors | O75164 | AlphaScreen JMJD2A-Tudor / H3K4me3 peptide binding | 390,000 tested, 4.4% active | AID 504339; further: on the % scale 0 is the no-effect control and ±100 the full control effect; nearly all actives have a fitted effect of over 50% in size
# Target sequence (O75164 whole entry, looked up, the tested form may be a part): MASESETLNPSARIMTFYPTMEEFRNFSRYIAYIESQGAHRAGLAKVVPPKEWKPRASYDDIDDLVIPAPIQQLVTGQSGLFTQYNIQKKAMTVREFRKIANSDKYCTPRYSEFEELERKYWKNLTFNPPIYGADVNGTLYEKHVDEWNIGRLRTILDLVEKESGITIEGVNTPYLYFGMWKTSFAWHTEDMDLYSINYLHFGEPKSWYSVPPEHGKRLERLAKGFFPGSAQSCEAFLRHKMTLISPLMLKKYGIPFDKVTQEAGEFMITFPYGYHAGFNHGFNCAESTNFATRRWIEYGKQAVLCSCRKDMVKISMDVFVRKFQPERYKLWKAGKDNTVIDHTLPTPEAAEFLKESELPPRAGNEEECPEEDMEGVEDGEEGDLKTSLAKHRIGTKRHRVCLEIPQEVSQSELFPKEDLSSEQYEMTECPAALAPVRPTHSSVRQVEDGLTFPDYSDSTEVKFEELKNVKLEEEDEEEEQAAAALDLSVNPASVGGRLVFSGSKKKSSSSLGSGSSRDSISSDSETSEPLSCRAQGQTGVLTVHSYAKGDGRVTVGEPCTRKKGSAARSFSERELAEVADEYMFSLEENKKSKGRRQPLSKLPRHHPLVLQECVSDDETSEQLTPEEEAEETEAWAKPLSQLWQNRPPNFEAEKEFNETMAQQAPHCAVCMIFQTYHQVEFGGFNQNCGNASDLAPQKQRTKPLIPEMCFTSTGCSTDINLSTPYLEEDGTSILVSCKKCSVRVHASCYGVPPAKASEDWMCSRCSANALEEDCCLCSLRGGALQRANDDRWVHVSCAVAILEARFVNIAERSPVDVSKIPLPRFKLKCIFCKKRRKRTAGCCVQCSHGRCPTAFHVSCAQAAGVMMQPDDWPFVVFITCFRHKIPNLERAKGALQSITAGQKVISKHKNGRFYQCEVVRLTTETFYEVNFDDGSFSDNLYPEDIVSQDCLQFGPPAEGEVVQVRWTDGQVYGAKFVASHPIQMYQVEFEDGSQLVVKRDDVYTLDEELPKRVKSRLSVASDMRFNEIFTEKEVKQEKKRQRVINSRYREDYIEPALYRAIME
# The depositor's hits bear a star; ? = inconclusive; · = no result given; ! = repeats disagree; [ ] = remark or other dose. The call rests on the fitted dose curve; in most records, active means well fitted curve in the direction sought with a large enough effect; inconclusive means small, poorly fitted or top-dose-only effect, or another doubt; inactive means no such curve, though single readings can be large; an effect the other way counts as inactive or inconclusive. Potency means the concentration at half of the fitted maximal effect.
SMILES,G9a block,BAZ2B inh,HP1b chromo inh,GLS inhibitor,JMJD2A Tudor
CCOC(=O)c1c(C)oc2ncnc(Nc3cc(Cl)ccc3OC)c12,1%[59 µM],13%[57.1 µM],52%,-2%,-6%
O=[N+]([O-])c1cc2cccnc2c2ncccc12,·,22µM*,20%,7%,79µM*
O=C(CCCCn1c(=O)c2ccccc2n(CC(=O)Nc2ccccc2)c1=O)NCc1ccccc1Cl,-31%[59 µM],5%,5%,-13%,-14%
Cc1csc2nc(CNC(=O)CCC(=O)O)cn12,50µM*,-1%,29%,0%,-20%
Cc1ccc2c(c1)N(C(=O)c1ccco1)C(C)(C)c1ssc(=S)c1-2,11µM*,10µM*,?,-11%,14µM*
Cc1ccc(CNS(=O)(=O)c2ccc3[nH]c4c(c3c2)CCCCC4)cc1,-53%[59 µM],-3%[57.1 µM],3%,2%,-15%
COc1ccc(C2/C(=C(\O)c3ccc4c(c3)CC(C)O4)C(=O)C(=O)N2Cc2cccnc2)c(OC)c1 (centres undefined),71µM*,-13%,13%,3%,-21%
Cc1ccccc1-c1noc(CCC(=O)NCC2CCCO2)n1 (centres undefined),13µM*,7%,14%,-3%,-13%
CCOC(=O)c1cnc(SCC(=O)Nc2ccc3c(c2)OCCO3)nc1N,9%[2.33 µM],-3%,16%,-2%,-21%
C=C[C@]1(C)C=C2C(=O)[C@@]3(O)OC(=O)[C@@]4(CCCC(C)(C)[C@H]34)[C@@]2(O)CC1,·,·,·,-3%,·
Cc1ccc(N2CC(C(=O)Nc3cccc(S(=O)(=O)N4CCOCC4)c3)CC2=O)cc1 (centres undefined),·,·,·,-3%,·
COc1ccc(C2c3[nH]c4ccccc4c3CCN2C(=O)c2ccccc2C(C)=O)c(F)c1 (centres undefined),·,-11%,2%,0%,?
Cc1ccc(C(C)C)c(OCC(=O)Nc2c(C(=O)c3ccccc3)oc3ccccc23)c1,-9%[59 µM],3%,80%,2%,19%
COc1ccc(C(=O)Nc2ccc3nc(SCC(=O)N(C)c4ccccc4)sc3c2)cc1,17%[59 µM],2%,62%,2%,-6%
COCCNCC(=O)Nc1ccc(C)c(S(=O)(=O)N2CCCCC2)c1,8.9µM*,·,?,-5%,35µM*
CCN(CC(F)(F)C(F)F)S(=O)(=O)c1ccc(NC(=O)OC)cc1,53%[59 µM],2%,?,?,20µM*
O=C(N=Nc1ccc(NOC(=O)c2ccccc2Br)cc1)c1ccccc1O,25µM*,7.9µM*,·,·,·
C[C@@H]1CN([C@@H](C)CO)C(=O)c2cc(Br)cnc2O[C@H]1CN(C)Cc1cccc(C(=O)O)c1,·,·,·,6%,·
Cn1c(=O)n(C)c2cc(/C=C3/NC(=O)N(Cc4ccccc4)C3=O)ccc21,10%,0%,1%,-13%,-18%
CSc1ccc(CN2CCC2(C)C(=O)Nc2ccc3c(c2)OCO3)cc1 (centres undefined),·,·,·,-2%,·
Cc1ccc(NC(=O)CSc2ccc(C(N)=O)cc2[N+](=O)[O-])cc1C,-28%,-15%,6%,?,14µM*
CC(=O)Nc1ccc(S(=O)(=O)NC2=C(N3CCN(Cc4ccccc4)CC3)C(=O)c3ccccc3C2=O)cc1,?,20µM*,32µM*,19%,35µM*
O=C(NC(NC(=S)Nc1c(Cl)cccc1Cl)C(Cl)(Cl)Cl)OCc1ccccc1 (centres undefined),3.2µM*,-23%,10%,5%,-17%
Cc1noc(C)c1NC(=O)N(C)C[C@H]1Oc2ccc(NC(=O)Nc3ccc(C(F)(F)F)cc3)cc2C(=O)N([C@H](C)CO)C[C@@H]1C,·,·,33%,-3%,-6%
Nc1ccccc1Nc1cc(-c2ccccc2)[nH]n1,40µM*,40µM*,?,?,50µM*
SMILES,G9a block,BAZ2B inh,HP1b chromo inh,GLS inhibitor,JMJD2A Tudor
Cc1ccc(Cn2c(N/N=C/c3ccncc3)nc3c2c(=O)n(C)c(=O)n3C)cc1,20%,-32%,?,?,-10%
Cc1ccc(Nc2ncnc3c2cnn3-c2ccccc2)c(C)c1,0%[59 µM],-1%,24%,-7%,-20%
O=C(Nc1ccc(Cl)c(Cl)c1)c1ccc(Cl)c(Cl)c1,20%,-13%,31%,-2%,-9%
CCc1c(-c2n[nH]c(=S)n2Cc2ccccc2)csc1C,2µM*,-35%,4%,0%,?
Cc1cccc([C@H]2[C@@H]3C=CCC[C@@H]3C(=O)N2Cc2ccccc2)c1,-22%,·,78%,-2%,9%
c1ccc(CNCCCn2cnc3c(OCc4ccccc4)ncnc32)cc1,·,·,17%,2%,-16%
CC(=O)C1=C(O)C(=O)N(Cc2ccco2)C1c1cccc(F)c1 (centres undefined),-47%,2%,18%,-17%,-15%
N=c1n(CCO)c2ccccc2n1CCOc1ccccc1,-3%,-6%,90%,-10%,5%
CCCCOc1cccc2c(=O)n(CC(=O)Nc3ccc4c(c3)OCCO4)ccc12,·,·,·,-26%,·
Cc1cccc(C(=O)NC(=S)NNC(=O)c2ccccc2Cl)c1,7.9µM*,-5%,-16%,41%,-28%
CC1CN(CCOc2ccc(F)cc2)CC(C)O1 (centres undefined),7.1µM*,50µM*,?,-1%,20µM*
NNc1nc(-c2ccccc2)cs1,22µM*,?,12%,8%,?
COc1cccc(/C=C/C(=O)c2ccc(NS(=O)(=O)c3ccc(C)cc3)cc2)c1,2.5µM*,?,-18%,5%,?
O=c1[nH][nH]c2c(N=Cc3ccccc3O)ccc(F)c12,8.9µM*,10µM*,11µM*,11µM*,?
CSc1cccc(NC(=O)/C=C/c2ccccc2)c1,-13%[59 µM],-34%,54%,-4%,-2%
Cc1ccc(N2C(=O)CSC23C(=O)Nc2ccccc23)cc1F (centres undefined),-3%[59 µM],-17%,21%,-8%,-13%
C=CCN1C(=O)C(O)(CC(=O)c2ccc(-n3cccc3)cc2)c2ccccc21 (centres undefined),?,50µM*,?,-3%,?

# Compound activity from PubChem.
